Test results reported in PubChem BioAssay.
The source made the active and inactive calls. Unless noted, how the calls were made is not given here.

How the values were obtained:
[1] = compound effects on lung adenocarcinoma cell viability – A549, calcein-AM fluorescence, 48 h, basal, profiling panel (AID 1162); conditions: higher = more signal; further: test concentration not given here
[2] = compound effects on differentiated 3T3-L1 adipocyte viability – cell-based, 3T3-L1 adipocytes, calcein-AM fluorescence, 48 h, basal, profiling panel (AID 1163); conditions: 3T3-L1 adipocytes viability, higher = more signal; further: test concentration not given here
[3] = compound effects on hepatocellular carcinoma cell viability – HepG2, calcein-AM fluorescence, 48 h, basal, profiling panel (AID 1164); conditions: higher = more signal; further: test concentration not given here
[4] = compound effects on multiple myeloma cell viability – MM1S, calcein-AM fluorescence, 48 h, basal, profiling panel (AID 1165); conditions: higher = more signal; further: test concentration not given here
[5] = calcein-AM signal in unstimulated myeloma cells – cell-based, calcein-AM fluorescence, 48 h, PK04 Diversity Set, profiling panel (AID 1166); conditions: RPMI8226 myeloma viability, higher = more signal;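 further: cells grown under basal conditions without added stimulus; test concentration not given here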
[6] = JC-1 mitochondrial signal, unstimulated HepG2 cells – cell-based, JC-1 fluorescence, 24 h, 100 nL compound, profiling panel (AID 1167); conditions: HepG2 mitochondrial potential, higher = more signal; further: test concentration not given here
[7] = JC-1 mitochondrial signal, unstimulated adipocytes – cell-based, JC-1 fluorescence, 3T3-L1 adipocytes, 24 h, 100 nL compound, profiling panel (AID 1168); conditions: JC-1 mitochondrial fluorescence, higher = more signal, called active from +8 up or from −8 down; further: test concentration not given here
[8] = JC-1 mitochondrial signal, unstimulated myeloma cells – cell-based, JC-1 fluorescence, RPMI8226, 24 h, 100 nL compound, profiling panel (AID 1169); conditions: JC-1 mitochondrial potential fluorescence, higher = more signal; further: test concentration not given here
[9] = JC-1 mitochondrial signal, unstimulated MM1S myeloma – cell-based, JC-1 fluorescence, 24 h, 100 nL compound, profiling panel (AID 1170); conditions: MM1S mitochondrial potential, higher = more signal; further: test concentration not given here
[10] = resazurin metabolic signal in A549 cells – cell-based, resazurin fluorescence, 24 h, PK04 Diversity Set, profiling panel (AID 1171); conditions: A549 viability, higher = more signal, called active from +8 up or from −8 down; further: test concentration not given here
[11] = resazurin metabolic signal in HepG2 cells – cell-based, resazurin fluorescence, 24 h, PK04 Diversity Set, profiling panel (AID 1172); conditions: HepG2 viability, higher = more signal; further: test concentration not given here
[12] = budding yeast growth changes without added modifier – OD600, strain BY4716, 24 h, basal condition, primary screen (AID 1173); conditions: S. cerevisiae BY4716 growth, OD600, 24 h; higher = more signal, called active from +8 up or from −8 down
[13] = viability profiling in MM1S myeloma cells – cell-based, resazurin fluorescence, basal, 24 h, PK04 Diversity Set, profiling panel (AID 1174); conditions: higher = more signal, called active from +8 up or from −8 down; further: test concentration not given here
[14] = molecular target: Dihydroorotate dehydrogenase (quinone), mitochondrial (Plasmodium falciparum (isolate 3D7)) (UniProt Q08210); assay: inhibition of P. falciparum DHODH – biochemical, C-terminal His tag, absorbance 600 nm, primary screen (AID 1175); conditions: PfDHODH enzyme, DCIP absorbance 600 nm; higher = more signal, called active from +8 up or from −8 down;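 further: recombinant parasite enzyme with a five histidine tag at its C terminus; test concentration not given here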
[15] = inhibition of PAO1 biofilm formation – strain PAO1, LB-PBS medium, absorbance 600 nm, primary screen (AID 1176); further: test concentration not given here; conditions: P. aeruginosa PAO1 growth/biofilm, A600, 12 h; higher = more signal
[16] = growth modulation of vineyard yeast isolate – strain RM11-1a, OD600, basal, 24 h, primary screen (AID 1177);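 further: cultures grown under basal conditions with no added stressor; test concentration not given here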; conditions: S. cerevisiae RM11-1a growth, OD600, 24 h; higher = more signal, called active from +8 up or from −8 down
[17] = growth of efflux-deficient E. coli DRC39 – strain DRC39, OD650, 24 h, E. coli filamentation inducers, primary screen (AID 1178);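 further: growth measured as culture turbidity by optical density at 650 nm; test concentration not given here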; conditions: E. coli DRC39 acrAB, higher = more signal, called active from +8 up or from −8 down
[18] = growth of efflux-deficient E. coli DRC39 – strain DRC39, OD650, 48 h, E. coli filamentation inducers, primary screen (AID 1179);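 further: screen aims at cell division blockers that make cells filament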; conditions: E. coli DRC39 delta-acrAB growth, higher = more signal, called active from +8 up or from −8 down
[19] = viability profiling in RPMI8226 myeloma cells – cell-based, resazurin fluorescence, basal, 24 h, PK04 Diversity Set, profiling panel (AID 1180); conditions: higher = more signal;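 further: RPMI8826 multiple myeloma cell line at 5000 cells per well; test concentration not given here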
[20] = molecular target: E3 ubiquitin-protein ligase XIAP (Homo sapiens) (UniProt P98170); assay: small molecules binding XIAP protein – biophysical, small-molecule microarray, fluorescence 635 nm, primary screen (AID 1181); conditions: higher = more signal;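 further: score merges 667 nm emission and signal to noise over triplicate slides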
E3 ubiquitin-protein ligase XIAP (Homo sapiens), sequence (P98170 whole entry, looked up): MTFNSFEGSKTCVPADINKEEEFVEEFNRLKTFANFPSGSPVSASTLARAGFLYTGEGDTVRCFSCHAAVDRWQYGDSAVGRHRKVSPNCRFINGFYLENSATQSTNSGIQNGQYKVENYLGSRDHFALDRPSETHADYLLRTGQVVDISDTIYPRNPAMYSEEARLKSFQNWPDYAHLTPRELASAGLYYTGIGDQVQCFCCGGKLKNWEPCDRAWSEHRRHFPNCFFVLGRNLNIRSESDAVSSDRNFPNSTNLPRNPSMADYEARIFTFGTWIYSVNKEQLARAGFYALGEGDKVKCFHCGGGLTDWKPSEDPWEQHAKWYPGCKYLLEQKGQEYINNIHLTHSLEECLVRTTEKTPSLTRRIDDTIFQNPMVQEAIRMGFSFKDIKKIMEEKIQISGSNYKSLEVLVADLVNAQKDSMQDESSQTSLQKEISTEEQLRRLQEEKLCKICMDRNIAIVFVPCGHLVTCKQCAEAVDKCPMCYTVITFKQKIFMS

Dihydroorotate dehydrogenase (quinone), mitochondrial (Plasmodium falciparum (isolate 3D7)), sequence (Q08210 whole entry, looked up): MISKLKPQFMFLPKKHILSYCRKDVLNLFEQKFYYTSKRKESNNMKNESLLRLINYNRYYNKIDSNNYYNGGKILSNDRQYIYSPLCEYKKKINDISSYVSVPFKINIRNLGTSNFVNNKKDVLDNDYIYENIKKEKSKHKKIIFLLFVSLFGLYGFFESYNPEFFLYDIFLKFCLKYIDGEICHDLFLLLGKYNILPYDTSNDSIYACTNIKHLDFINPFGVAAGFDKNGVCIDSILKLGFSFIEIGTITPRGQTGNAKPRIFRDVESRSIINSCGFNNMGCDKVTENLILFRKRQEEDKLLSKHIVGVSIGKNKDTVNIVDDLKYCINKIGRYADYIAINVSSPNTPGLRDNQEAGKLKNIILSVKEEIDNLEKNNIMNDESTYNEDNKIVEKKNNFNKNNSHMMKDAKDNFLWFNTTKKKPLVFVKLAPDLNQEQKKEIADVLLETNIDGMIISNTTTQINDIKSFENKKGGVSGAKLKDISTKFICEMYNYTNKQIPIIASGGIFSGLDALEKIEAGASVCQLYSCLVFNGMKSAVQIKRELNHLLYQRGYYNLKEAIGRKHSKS

| Structure (SMILES) | z-score [1] | z-score [2] | z-score [3] | z-score [4] | z-score [5] | z-score [6] | z-score [7] | z-score [8] | z-score [9] | z-score [10] | z-score [11] | z-score [12] | z-score [13] | composite z-score [14] | z-score [15] | z-score [16] | z-score [17] | z-score [18] | z-score [19] | composite z-score [20] |
| --- | --- | --- | --- | --- | --- | --- | --- | --- | --- | --- | --- | --- | --- | --- | --- | --- | --- | --- | --- | --- |
| CCOC(=O)C[C@H]1[C@H](OC(=O)Cc2ccc3c(c2)OCO3)[C@@H](NC(=O)CC(C)C)c2cc(OCCCO)ccc2N1C(=O)c1ccc2ccccc2n1 | 0.415 | 1.37 | -0.236 | 0.383 | -0.577 | 0.218 | 0.0499 (inactive) | 0.01 | -0.659 | 0.194 (inactive) | 0.0081 | -1.8 (inactive) | -0.0432 (inactive) | -1.94 (inactive) | -1.53 (inactive) | -0.0738 (inactive) | 0.57 (inactive) | -0.0185 (inactive) | -0.255 | 0.514 |
| COCCOC(=O)N1C(=O)[C@@]2(c3cc(C#CC4(O)CCCCCC4)ccc31)[C@H](C(N)=O)[C@H]1C(=O)O[C@H](c3ccccc3)[C@H](c3ccccc3)N1[C@@H]2c1ccc(OCCO)cc1 | -0.502 | -0.0582 | -1.71 | -2.99 | -4.26 | -1.97 | -0.69 (inactive) | -1.29 | -1.7 | -1.54 (inactive) | -0.905 | 0.842 (inactive) | -3.72 (inactive) | 0.42 (inactive) | 2.53 (inactive) | 2.58 (inactive) | 0.141 (inactive) | 0.282 (inactive) | -3.3 | 0.128 |
| C=C1C(=O)C=C2CN(C(=O)c3ccccc3)[C@@](Cc3ccc(F)cc3)(C(=O)OC)[C@@H]12 | -3.89 | -1.94 | -5.62 | -3.36 | -4.73 | -3.92 | 3.42 (inactive) | -0.764 | -2.82 | -7 (inactive) | -6.48 | -11.8 (active) | -9.98 (active) | -1.67 (inactive) | 0.439 (inactive) | -2.19 (inactive) | 0.322 (inactive) | -1.8 (inactive) | -7.28 | 0.154 |
| C=CC[C@H](O)c1ccc(O)c2ccccc12 | 0.902 | -0.0385 | -0.817 | -2.84 | -3.71 | -2.13 | 0.241 (inactive) | -0.752 | -1.71 | -0.409 (inactive) | -0.129 | -15.1 (active) | -1.42 (inactive) | -1.86 (inactive) | 0.614 (inactive) | 0.891 (inactive) | 0.682 (inactive) | 0.419 (inactive) | -1.05 | -0.113 |
| CCCN1C(=O)[C@@]2(c3ccc([N+](=O)[O-])cc3)CC(=O)N(C3CCCCC3)[C@@H]2c2ccc(CO)cc21 | -0.522 | -0.952 | -0.574 | -0.679 | -0.173 | -1.19 | -0.626 (inactive) | -0.696 | -0.868 | -0.291 (inactive) | -0.225 | 1.88 (inactive) | -0.674 (inactive) | -24.3 (active) | 0.944 (inactive) | 1.89 (inactive) | 0.197 (inactive) | -1.27 (inactive) | -0.606 | -0.0773 |
| COCCOC(=O)N1C(=O)[C@@]2(c3cc(C#CCNC(N)=O)ccc31)[C@H](c1ccccc1OCCO)N1[C@H](c3ccccc3)[C@H](c3ccccc3)OC(=O)[C@H]1[C@@H]2C(=O)N1CCCCCCC1 | -0.396 | -0.0319 | 0.371 | -1.22 | 0.56 | -1.51 | -1.3 (inactive) | -0.441 | -0.911 | 0.519 (inactive) | 0.875 | 1 (inactive) | 0.723 (inactive) | -0.321 (inactive) | 2.91 (inactive) | 1.09 (inactive) | -0.256 (inactive) | -0.276 (inactive) | -0.55 | -0.0143 |
| CCCCCCCCCCC(O)C1C=CC2C(=O)N(C)C(=O)C2N1Nc1ccccc1 (stereo not given) | -2.46 | -1.27 | -1.38 | -3.85 | -4.07 | -1.18 | -0.92 (inactive) | -0.744 | 0.0317 | -0.545 (inactive) | -1.83 | 0.27 (inactive) | -1.49 (inactive) | -0.205 (inactive) | 1.58 (inactive) | 1.35 (inactive) | -0.483 (inactive) | -0.54 (inactive) | -1.33 | 0.192 |
| COc1ccc([Si](C)(C)[C@H]2[C@H](CCO)O[C@@]3(C(=O)N(Cc4ccccc4)c4ccc(NC(=O)[C@H](C)O)cc43)[C@@H]2C)cc1 | -1.88 | -1.49 | -4.52 | -2.62 | -4.31 | -2.86 | 0.364 (inactive) | -0.961 | -2.39 | -3.18 (inactive) | -4.02 | 0.478 (inactive) | -7.25 (inactive) | 1.18 (inactive) | 1.7 (inactive) | 4.58 (inactive) | 1.23 (inactive) | 0.723 (inactive) | -5.45 | 0.0153 |
